Unmarked numbers belong to inactive results. Results filed as inconclusive are left out. The source made the active and inactive calls. Calls follow the shape of the dose curve; as a rule, active = well fitted curve in the direction sought with a large enough effect; inconclusive = small, poorly fitted or top-dose-only effect, or another doubt; inactive = no such curve, though single readings can be large; an effect the other way counts as inactive or inconclusive.
Assay: qHTS assay for measurement of the activity of small molecule inhibitors on Zika virus induced Caspase-3 activity in human iPSC derived neural progenitor cells (hNPCs) (AID 1224857); also: % of control where 0% means no effect; nearly all actives have a fitted effect of over 65% in size
Settings: hNPCs ZIKV-induced caspase-3/7, Caspase-Glo luminescence, 6 h; series mostly up to 45.7 µM; activity change, negative = inhibition: at the top concentration
Procedure, shortened: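 Values are percent inhibition of virus-induced caspase-3/7 signal, scaled between uninfected cells and ZIKV-infected cells. Infection used 2 FFU/cell for 6 h after 1 h compound exposure.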

First: CCC1(CCC(C)C)C(=O)NC(=O)NC1=O
Second: C=CCC1=C(C)C(OC(=O)C2C(C=C(C)C)C2(C)C)CC1=O (centres undefined)
The “activity change, negative = inhibition” value of the first is lower: -3.56% [at 92.8 µM] for the first, 57.9% [at 92.8 µM] for the second.

Compared with CCO/N=C(\CC)C1=C(O)CC(c2c(C)cc(C)cc2C)CC1=O (centres undefined), CCOP(=O)(NC(C)C)Oc1ccc(SC)c(C)c1 (centres undefined) is lower in “activity change, negative = inhibition” value: 5.68% [at 92.8 µM] for the first, -10.1% [at 92.8 µM] for the second.

Going from ClC1=C(Cl)[C@]2(Cl)[C@@H]3[C@@H]4C[C@@H]([C@H]5O[C@@H]45)[C@@H]3[C@@]1(Cl)C2(Cl)Cl to Nc1c(Cl)c(Cl)c(Cl)c(Cl)c1Cl, the “activity change, negative = inhibition” value falls from 153% [at 92.8 µM] to 1.75% [at 92.8 µM].

First: O=S(=O)(c1ccc(Cl)cc1)c1ccc(Cl)cc1
Second: O=C(Nc1ccccc1-c1ccc(Cl)cc1)c1cccnc1Cl
The “activity change, negative = inhibition” value of the first is higher: 55.7% [at 92.8 µM] for the first, 11.3% [at 92.8 µM] for the second.

Compared with CCCCOC(=O)c1ccccc1C(=O)OCc1ccccc1, CCCCC(CC)COC(=O)c1ccccc1C(=O)OCC(CC)CCCC (centres undefined) is higher in “activity change, negative = inhibition” value: -6.28% [at 92.8 µM] for the first, 30.3% [at 92.8 µM] for the second.

Going from Nc1ccc(Cl)cc1N to Nc1ccc([N+](=O)[O-])cc1, the “activity change, negative = inhibition” value rises from -0.875% [at 92.8 µM] to 1.96% [at 92.8 µM].

Compared with CC(C)(C)C(O)C(Oc1ccc(Cl)cc1)n1cncn1 (centres undefined), CC1(C)CC/C(=C/c2ccc(Cl)cc2)C1(O)Cn1cncn1 (centres undefined) is lower in “activity change, negative = inhibition” value: 4.07% [at 92.8 µM] for the first, 2.35% [at 92.8 µM] for the second.

Compared with Nc1ccc(Sc2ccc(N)cc2)cc1, c1cc2ccc3cccc4ccc(c1)c2c34 is lower in “activity change, negative = inhibition” value: 12.6% [at 92.8 µM] for the first, -2.08% [at 92.8 µM] for the second.

Compared with O=[N+]([O-])c1c(Cl)c(Cl)cc(Cl)c1Cl, O=[N+]([O-])c1cc([N+](=O)[O-])c2ccccc2c1 is higher in “activity change, negative = inhibition” value: 13.6% [at 92.8 µM] for the first, 35% [at 92.8 µM] for the second.

Going from CS(=O)(=O)c1ccc(C(=O)C2C(=O)CCCC2=O)c([N+](=O)[O-])c1 to Oc1ccc2c3c1O[C@H]1[C@@H](O)C=C[C@H]4[C@@H](C2)NCC[C@@]341, the “activity change, negative = inhibition” value falls from -1.57% [at 92.8 µM] to -2.54% [at 92.8 µM].

Going from COCCOCCO to CCOCCOC(C)=O, the “activity change, negative = inhibition” value rises from -8.11% [at 92.8 µM] to -0.91% [at 92.8 µM].

First: C=CC(=O)NCNC(=O)C=C
Second: CC(C)Oc1cccc(NC(=O)c2ccccc2C(F)(F)F)c1
The “activity change, negative = inhibition” value of the first is lower: 4.51% [at 92.8 µM] for the first, 16.7% [at 92.8 µM] for the second.

For OCCCBr, the “activity change, negative = inhibition” value was 18.2% [at 92.8 µM].

Compared with CC(O)CN1CCN(CC(=O)[O-])CCN(CC(=O)[O-])CCN(CC(=O)[O-])CC1.[Gd+3] (centres undefined), CCC(=O)O[C@@H]1C=C2CCC3C(CCC4(C)C3CC[C@@H]4OC(=O)CC)C2CC1 (some centres undefined) is lower in “activity change, negative = inhibition” value: -0.53% for the first, -1.61% for the second.

Going from COC(C)(C)CCCC(C)C/C=C/C(C)=C/C(=O)OC(C)C (centres undefined) to CC(C)NCC(O)c1ccc([N+](=O)[O-])cc1 (centres undefined), the “activity change, negative = inhibition” value falls from -3.17% to -5.87%.

Going from O=[N+]([O-])c1ccc([As](=O)(O)O)cc1 to Cc1cc(O)ccc1Cl, the “activity change, negative = inhibition” value falls from 5.07% to -7.15%.

Going from O=C1C(I)=CC(=C(c2cc(I)c(O)c(I)c2)c2ccccc2C(=O)O)C=C1I to COC(=O)c1cncn1C(C)c1ccccc1 (centres undefined), the “activity change, negative = inhibition” value rises from -9.4% to -7.91%.

Compared with C1CCC(NC2CCCCC2)CC1, CN[C@@H](C)[C@H](O)c1ccccc1 is higher in “activity change, negative = inhibition” value: -7.03% for the first, -2.19% for the second.

In the case of Cc1ccc(Cl)c(O)c1, the “activity change, negative = inhibition” value is reported as 21.2%.

In the case of C[N+](C)(C)CC(=O)O, the Potency is reported as “inactive”.

With CC1=C(C(=O)O)N2C(=O)[C@@H](N)[C@H]2SC1 the “activity change, negative = inhibition” value was -0.083% [at 20.5 µM].

Assay: qHTS assay for measurement of the activity of small molecule inhibitors on Zika virus induced Caspase-3 activity in human astrocytoma cells (AID 1224859);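 also: plate controls were ZIKV-infected untreated cells for no effect and uninfected cells for full effect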
Settings: SNB-19 ZIKV-induced caspase-3/7, luminescence, 6 h; series mostly up to 45.7 µM; activity change, negative = inhibition: at the top concentration
Procedure, shortened: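 Compound added 1 h pre-infection; ZIKV 2 FFU/cell on SNB-19 cells, 6 h, 37 C/5% CO2. Caspase-Glo 3/7 luminescence; values as % inhibition of ZIKV-induced caspase activity.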

Compared with CCC1(CCC(C)C)C(=O)NC(=O)NC1=O, C=CCC1=C(C)C(OC(=O)C2C(C=C(C)C)C2(C)C)CC1=O (centres undefined) is higher in “activity change, negative = inhibition” value: 15.7% [at 92.8 µM] for the first, 19.1% [at 92.8 µM] for the second.

Compared with O=S(=O)(c1ccc(Cl)cc1)c1ccc(Cl)cc1, Nc1ccc(Sc2ccc(N)cc2)cc1 is lower in “activity change, negative = inhibition” value: 2.15% [at 92.8 µM] for the first, -9.95% [at 92.8 µM] for the second.

Going from CCCCOC(=O)c1ccccc1C(=O)OCc1ccccc1 to CC(C)Oc1cccc(NC(=O)c2ccccc2C(F)(F)F)c1, the “activity change, negative = inhibition” value falls from 6.4% [at 92.8 µM] to -4.33% [at 92.8 µM].

First: CCOP(=O)(NC(C)C)Oc1ccc(SC)c(C)c1 (centres undefined)
Second: CC(C)(C)C(O)C(Oc1ccc(Cl)cc1)n1cncn1 (centres undefined)
The “activity change, negative = inhibition” value of the first is lower: -6.81% [at 92.8 µM] for the first, 1.97% [at 92.8 µM] for the second.

Going from Nc1ccc(Cl)cc1N to CC1(C)CC/C(=C/c2ccc(Cl)cc2)C1(O)Cn1cncn1 (centres undefined), the “activity change, negative = inhibition” value falls from 15.2% [at 92.8 µM] to 14.7% [at 92.8 µM].

Compared with O=[N+]([O-])c1c(Cl)c(Cl)cc(Cl)c1Cl, Nc1c(Cl)c(Cl)c(Cl)c(Cl)c1Cl is higher in “activity change, negative = inhibition” value: 5.55% [at 92.8 µM] for the first, 6.34% [at 92.8 µM] for the second.

Going from COc1nn(CSP(=S)(OC)OC)c(=O)s1 to CCOCCOC(C)=O, the “activity change, negative = inhibition” value falls from -2.93% [at 92.8 µM] to -3.89% [at 92.8 µM].

First: Oc1ccc2c3c1O[C@H]1[C@@H](O)C=C[C@H]4[C@@H](C2)NCC[C@@]341
Second: c1cc2ccc3cccc4ccc(c1)c2c34
The “activity change, negative = inhibition” value of the first is lower: 1.18% [at 92.8 µM] for the first, 3.98% [at 92.8 µM] for the second.

Going from O=[N+]([O-])c1cc([N+](=O)[O-])c2ccccc2c1 to OCCCBr, the “activity change, negative = inhibition” value rises from 6.18% [at 92.8 µM] to 14.4% [at 92.8 µM].

Going from COC(C)(C)CCCC(C)C/C=C/C(C)=C/C(=O)OC(C)C (centres undefined) to COC(=O)c1cncn1C(C)c1ccccc1 (centres undefined), the “activity change, negative = inhibition” value rises from -3.17% to 6.58%.

Going from O=[N+]([O-])c1ccc([As](=O)(O)O)cc1 to Cc1cc(O)ccc1Cl, the “activity change, negative = inhibition” value falls from 37.9% to -0.0476%.

Compared with O=C1C(I)=CC(=C(c2cc(I)c(O)c(I)c2)c2ccccc2C(=O)O)C=C1I, CN[C@@H](C)[C@H](O)c1ccccc1 is higher in “activity change, negative = inhibition” value: -8.53% for the first, -4.12% for the second.

Compared with CCC(=O)O[C@@H]1C=C2CCC3C(CCC4(C)C3CC[C@@H]4OC(=O)CC)C2CC1 (some centres undefined), Cc1ccc(Cl)c(O)c1 is lower in “activity change, negative = inhibition” value: -4.43% for the first, -6.21% for the second.

For CC1=C(C(=O)O)N2C(=O)[C@@H](N)[C@H]2SC1, the “activity change, negative = inhibition” value was 14.8% [at 20.5 µM].

Assay: qHTS assay to identify small molecule inhibitors of chordoma cells - UCH-2 (AID 1259356); also: % is scaled to controls: 0 for no effect and ±100 for the full control effect
Settings: UCH-2 chordoma viability, CellTiter-Glo ATP luminescence, 48 h; series mostly up to 46.1 µM; activity change, negative = inhibition: at the top concentration

Compared with C[N+](C)(C)CC(=O)O, COC(=O)c1cncn1C(C)c1ccccc1 (centres undefined) is lower in “activity change, negative = inhibition” value: 16.1% for the first, -1.23% for the second.

Going from COC(C)(C)CCCC(C)C/C=C/C(C)=C/C(=O)OC(C)C (centres undefined) to CN[C@@H](C)[C@H](O)c1ccccc1, the “activity change, negative = inhibition” value rises from -0.456% to 0.647%.

First: O=[N+]([O-])c1ccc([As](=O)(O)O)cc1
Second: Cc1cc(O)ccc1Cl
The “activity change, negative = inhibition” value of the first is lower: 1.03% for the first, 11.1% for the second.

Going from O=C1C(I)=CC(=C(c2cc(I)c(O)c(I)c2)c2ccccc2C(=O)O)C=C1I to Cc1ccc(Cl)c(O)c1, the “activity change, negative = inhibition” value falls from 12.4% to 3.76%.

For C1CCC(NC2CCCCC2)CC1, the “activity change, negative = inhibition” value was 0.101%.

— PubChem BioAssay (NCATS)
